In PubChem BioAssay AID1508625 (Wald Lab, School of Medicine, Case Western Reserve …, 2021) one finds z-score and corrected activity, negative = more killing data, which are given here for 21 molecules.

The nature of this assay: small molecules boosting NK-mediated OVCAR3 lysis – imaging, primary NK cells, calcein-AM imaging, primary screen (AID 1508625).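 For z-score: more negative robust z means stronger NK killing of tumor cells.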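 Note: compound given to NK cells 16 h before adding targets at 1.5 to 1 ratio.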 The settings on record: OVCAR3 lysis by primary NK cells, at 5 µM; z-score: measured here: robust Z-score, single-point normalisation.
Turning to `CCOP(=S)(OCC)SCC(=O)c1c(O)cc(C)oc1=O`, the z-score is -1.01 and the corrected activity, negative = more killing was -2.68%.

Turning to `COc1ccccc1CC(C)NC1CCCc2c1[nH]c1ccc([N+](=O)[O-])cc21` (configuration not stated), the z-score was 1.24 and the corrected activity, negative = more killing was 2.84%.

With `C=CCON=C(CCC)C1C(=O)CC(C)(C)C(C(=O)OC)C1=O` (configuration not stated), the z-score was -1.77 and the corrected activity, negative = more killing is -4.48%.

Consider `O=c1cccc2n1C[C@H]1C[C@@H]2CN(Cc2ccccc2F)C1`, for which the corrected activity, negative = more killing is -2.76% and the z-score is -1.43.

As for `Cc1cnc2cccc[n+]2c1C`, the z-score is 0.254 and the corrected activity, negative = more killing is 0.645%.

As to `CCCCCn1c(=O)c(C(=O)Nc2cccc(OC)c2)c(O)c2ccccc21`, the corrected activity, negative = more killing was -0.341% and the z-score was -0.108.

Turning to `O=c1c2ccccc2nc(-c2ccco2)n1-c1ccc(Cl)cc1`, the z-score was -0.329 and the corrected activity, negative = more killing was -0.835%.

As to `CCOc1cccc(C(O)CNC)c1` (configuration not stated), the z-score was 0.0176 and the corrected activity, negative = more killing is 0.0567%.

As for `CC12CN3CN(C1)CC(C)(C3)C2=NN`, the z-score is -2.42 and the corrected activity, negative = more killing is -6.15%.

Regarding `CCCC12CN3CCN(CC(C3)C1O)C2` (configuration not stated), the corrected activity, negative = more killing was 0.145% and the z-score is 0.0449.

Regarding `O=[N+]([O-])c1ccccc1CNCCc1cccc(F)c1`, the corrected activity, negative = more killing was -3.35% and the z-score was -1.06.

For `O=S1(=O)CC2(N3CCOCC3)CCCCC21` (configuration not stated), the corrected activity, negative = more killing is -5.53% and the z-score was -1.76.

As for `Cc1ccc(OCC(=O)N2CCN(C3CCCCC3)CC2)cc1`, the corrected activity, negative = more killing is -3.64% and the z-score is -1.62.

For the molecule `CCN(CC)CCCn1c(=S)[nH]c2cc(Cl)ccc2c1=O`, the z-score was -1.2 and the corrected activity, negative = more killing is -4.51%.

Turning to `COc1cccc(CCNCc2ccc(C)cc2C)c1`, the corrected activity, negative = more killing was -4.05% and the z-score was -1.29.

On to `CC(Cc1ccccc1F)NC1CCCc2c1[nH]c1ccc([N+](=O)[O-])cc21` (configuration not stated), for which the z-score was -0.594 and the corrected activity, negative = more killing was -1.36%.

Consider `O=[N+]([O-])c1ccc(NCCc2ccccc2)c2ncccc12`, for which the corrected activity, negative = more killing is 1.61% and the z-score is 0.498.

`CCC(C)N1CCN(Cc2cccc(Cl)c2)CC1` (configuration not stated): the corrected activity, negative = more killing was -0.307% and the z-score was -0.137.

Regarding `CCOC(=O)CN1C(=O)NC2(CCN(C)CC2)C1=O`, the z-score is -1.02 and the corrected activity, negative = more killing was -3.8%.

For the molecule `FC(F)(F)c1ccc(CNCCc2ccc3c(c2)OCO3)cc1`, the corrected activity, negative = more killing was -3.37% and the z-score was -1.07.

With `COc1ccc(C2(CN)CCCC2)cc1OC`, the z-score was -0.675 and the corrected activity, negative = more killing is -1.26%.
